For part of these data: Potency and affinity values are given separately.

Common to all, as to set-up: scale not given: direction of the effect not stated beside the values
For assay [1], the target named is Protein translocase subunit SecA (Escherichia coli (strain K12)) (UniProt P10408). In words: Assay to Identify E. coli SecA ATPase Inhibitors. The format is functional. The conditions noted are these: 30 µM.
Assay [2] has as its target T1, Ubiquitin-activating enzyme e1, putative (Leishmania donovani (strain BPK282A1)) (UniProt E9BSI1).
T1 sequence (whole entry): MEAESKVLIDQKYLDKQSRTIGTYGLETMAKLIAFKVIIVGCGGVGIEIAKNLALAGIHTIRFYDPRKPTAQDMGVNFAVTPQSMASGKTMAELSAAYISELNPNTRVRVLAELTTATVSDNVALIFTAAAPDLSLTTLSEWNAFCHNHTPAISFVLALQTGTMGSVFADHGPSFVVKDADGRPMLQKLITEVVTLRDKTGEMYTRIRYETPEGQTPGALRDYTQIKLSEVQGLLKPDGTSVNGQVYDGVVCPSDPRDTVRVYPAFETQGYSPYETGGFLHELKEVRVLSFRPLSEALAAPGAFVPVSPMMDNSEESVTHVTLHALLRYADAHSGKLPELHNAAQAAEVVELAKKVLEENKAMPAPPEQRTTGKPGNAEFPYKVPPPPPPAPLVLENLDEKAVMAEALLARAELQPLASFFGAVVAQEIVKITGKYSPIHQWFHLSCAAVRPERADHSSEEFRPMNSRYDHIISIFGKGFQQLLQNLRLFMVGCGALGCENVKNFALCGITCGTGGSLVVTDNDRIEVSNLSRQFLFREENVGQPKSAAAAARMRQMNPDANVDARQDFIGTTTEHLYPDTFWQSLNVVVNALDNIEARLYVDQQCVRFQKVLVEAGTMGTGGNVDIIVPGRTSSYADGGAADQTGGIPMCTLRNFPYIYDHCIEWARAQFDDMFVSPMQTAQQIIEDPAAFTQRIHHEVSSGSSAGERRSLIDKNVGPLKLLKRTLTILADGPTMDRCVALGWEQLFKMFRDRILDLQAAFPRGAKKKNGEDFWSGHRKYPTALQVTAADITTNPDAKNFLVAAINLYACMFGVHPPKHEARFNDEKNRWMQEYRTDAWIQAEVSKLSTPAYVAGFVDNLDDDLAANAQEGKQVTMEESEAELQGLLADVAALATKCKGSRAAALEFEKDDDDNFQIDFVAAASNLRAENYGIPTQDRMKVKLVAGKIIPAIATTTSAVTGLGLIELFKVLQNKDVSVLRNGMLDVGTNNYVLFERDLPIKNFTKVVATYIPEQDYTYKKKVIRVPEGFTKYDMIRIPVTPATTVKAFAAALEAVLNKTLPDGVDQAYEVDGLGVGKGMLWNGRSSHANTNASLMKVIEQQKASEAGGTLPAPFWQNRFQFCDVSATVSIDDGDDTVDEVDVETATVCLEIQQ
In words: Leishmania donovani Ubiquitin Activating Enzyme (LdE1). Conditions: 30 µM. The format is functional.

For assay [3], the target named is Sialic acid-binding Ig-like lectin 9 (Homo sapiens) (UniProt Q9Y336). Briefly: Hs-Siglec9 ALPHAscreen SOP 20170721. The conditions noted are these: 10 µM.
Sialic acid-binding Ig-like lectin 9 (Homo sapiens), sequence (Q9Y336 whole entry): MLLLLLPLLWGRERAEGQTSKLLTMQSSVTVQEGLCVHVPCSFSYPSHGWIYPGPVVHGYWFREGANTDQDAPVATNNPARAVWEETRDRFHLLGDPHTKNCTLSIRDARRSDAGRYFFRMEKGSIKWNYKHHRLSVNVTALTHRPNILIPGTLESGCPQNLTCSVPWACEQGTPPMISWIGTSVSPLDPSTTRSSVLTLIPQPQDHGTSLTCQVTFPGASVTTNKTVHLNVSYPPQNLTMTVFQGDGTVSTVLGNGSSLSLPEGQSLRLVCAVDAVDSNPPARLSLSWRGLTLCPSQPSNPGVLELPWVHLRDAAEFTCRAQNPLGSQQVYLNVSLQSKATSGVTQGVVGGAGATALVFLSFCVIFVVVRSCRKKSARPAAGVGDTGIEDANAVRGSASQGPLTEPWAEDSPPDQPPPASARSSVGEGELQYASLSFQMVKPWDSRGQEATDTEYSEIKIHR
For the next assay, the system named is Trypanosoma cruzi. In words: Trypanosoma cruzi phosphomannomutase and mannose-1-phosphate guanylyltransferase assay. Format: functional. The conditions noted are these: 10 µM.
Assay [4] deals with T2, Arginase-2, mitochondrial (Homo sapiens) (UniProt P78540).
T2 sequence (whole entry): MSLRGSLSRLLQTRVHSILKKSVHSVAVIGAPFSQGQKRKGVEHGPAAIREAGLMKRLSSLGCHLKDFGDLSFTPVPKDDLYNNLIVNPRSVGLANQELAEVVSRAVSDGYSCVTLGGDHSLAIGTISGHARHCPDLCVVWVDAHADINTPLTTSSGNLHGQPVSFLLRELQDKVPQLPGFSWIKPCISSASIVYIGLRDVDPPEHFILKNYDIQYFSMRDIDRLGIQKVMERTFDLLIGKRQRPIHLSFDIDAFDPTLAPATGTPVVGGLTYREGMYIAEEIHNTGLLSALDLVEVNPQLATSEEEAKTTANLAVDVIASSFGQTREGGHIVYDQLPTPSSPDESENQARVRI
Briefly: in vitro enzyme assay to detect the production of urea directly proportional to the activity of Arginase II. Further: in the data most compounds retested in dose-response had high values. The format is functional. Conditions: 33.3 µM.

Assay [5] deals with T3, Proteasome subunit beta (Trypanosoma cruzi) (UniProt O96673).
T3 sequence (whole entry): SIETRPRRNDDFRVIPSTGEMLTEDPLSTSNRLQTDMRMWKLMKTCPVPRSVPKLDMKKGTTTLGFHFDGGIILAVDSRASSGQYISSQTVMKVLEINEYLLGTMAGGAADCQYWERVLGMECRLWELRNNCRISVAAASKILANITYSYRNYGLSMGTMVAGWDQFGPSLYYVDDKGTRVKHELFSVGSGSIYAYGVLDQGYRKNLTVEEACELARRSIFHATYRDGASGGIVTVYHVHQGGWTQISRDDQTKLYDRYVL
In words: Trypanosoma cruzi proteasome chymotrypsin-like activity (TcProtChymo) assay. Further: in the data most compounds retested in dose-response had high values. The format is functional. Conditions: 9.37 µM.

For another assay, the species on record is Homo sapiens. Briefly: To identify inhibition of the IFN signalling (Jak-Stat) pathway via expression of an eGFP reporter gene under the control of an IFN-stimulated response element (ISRE) containing MxA promoter. Format: functional. Conditions: 30 µM. (In general: A reporter such as luciferase makes a cellular process visible.)
In assay [6] the target is T4, Tyrosyl-tRNA synthetase, putative (Trypanosoma cruzi (strain CL Brener)) (UniProt Q4DSP6).
T4 sequence (whole entry): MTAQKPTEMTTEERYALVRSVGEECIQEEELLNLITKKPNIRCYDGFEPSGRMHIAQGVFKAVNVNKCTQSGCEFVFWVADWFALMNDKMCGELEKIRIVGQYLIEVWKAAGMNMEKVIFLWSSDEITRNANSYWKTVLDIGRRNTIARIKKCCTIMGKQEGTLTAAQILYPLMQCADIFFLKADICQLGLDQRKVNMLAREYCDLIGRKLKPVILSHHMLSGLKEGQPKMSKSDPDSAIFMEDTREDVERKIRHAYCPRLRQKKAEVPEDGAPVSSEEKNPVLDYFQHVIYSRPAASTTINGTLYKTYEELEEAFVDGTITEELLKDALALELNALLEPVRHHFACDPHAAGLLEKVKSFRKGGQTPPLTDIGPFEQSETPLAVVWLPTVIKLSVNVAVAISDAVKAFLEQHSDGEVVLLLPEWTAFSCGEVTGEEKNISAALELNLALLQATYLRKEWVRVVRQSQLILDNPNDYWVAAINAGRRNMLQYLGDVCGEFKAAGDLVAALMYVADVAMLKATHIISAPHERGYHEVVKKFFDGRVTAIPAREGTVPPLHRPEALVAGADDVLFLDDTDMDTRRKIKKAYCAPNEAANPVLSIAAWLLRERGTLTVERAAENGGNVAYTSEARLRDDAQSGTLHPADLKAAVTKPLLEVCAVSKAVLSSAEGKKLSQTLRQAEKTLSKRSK
Briefly: Trypanosoma cruzi tyrosyl tRNA synthetase (TcYRS) _High Tyrosine SOP. Further: in the data most compounds retested in dose-response had high values. The format is functional. The conditions noted are these: 30 µM.

Assay [7] addresses T4, Tyrosyl-tRNA synthetase, putative (Trypanosoma cruzi (strain CL Brener)). In words: Trypanosoma cruzi tyrosyl tRNA synthetase (TcYRS) SOP. Conditions: 30 µM. The format is functional.
The target of assay [8] is Chromo domain-containing protein 1 (Saccharomyces cerevisiae (strain ATCC 204508 / S288c) (Baker's yeast)) (UniProt P32657). In words: ScCHD-1 Enzyme Inhibition Assay. Further: in the data most compounds retested in dose-response had high values. Format: functional. The conditions noted are these: 30 µM.
Chromo domain-containing protein 1 (Saccharomyces cerevisiae (strain ATCC 204508 / S288c) (Baker's yeast)), sequence (P32657 whole entry, the tested form may be a part): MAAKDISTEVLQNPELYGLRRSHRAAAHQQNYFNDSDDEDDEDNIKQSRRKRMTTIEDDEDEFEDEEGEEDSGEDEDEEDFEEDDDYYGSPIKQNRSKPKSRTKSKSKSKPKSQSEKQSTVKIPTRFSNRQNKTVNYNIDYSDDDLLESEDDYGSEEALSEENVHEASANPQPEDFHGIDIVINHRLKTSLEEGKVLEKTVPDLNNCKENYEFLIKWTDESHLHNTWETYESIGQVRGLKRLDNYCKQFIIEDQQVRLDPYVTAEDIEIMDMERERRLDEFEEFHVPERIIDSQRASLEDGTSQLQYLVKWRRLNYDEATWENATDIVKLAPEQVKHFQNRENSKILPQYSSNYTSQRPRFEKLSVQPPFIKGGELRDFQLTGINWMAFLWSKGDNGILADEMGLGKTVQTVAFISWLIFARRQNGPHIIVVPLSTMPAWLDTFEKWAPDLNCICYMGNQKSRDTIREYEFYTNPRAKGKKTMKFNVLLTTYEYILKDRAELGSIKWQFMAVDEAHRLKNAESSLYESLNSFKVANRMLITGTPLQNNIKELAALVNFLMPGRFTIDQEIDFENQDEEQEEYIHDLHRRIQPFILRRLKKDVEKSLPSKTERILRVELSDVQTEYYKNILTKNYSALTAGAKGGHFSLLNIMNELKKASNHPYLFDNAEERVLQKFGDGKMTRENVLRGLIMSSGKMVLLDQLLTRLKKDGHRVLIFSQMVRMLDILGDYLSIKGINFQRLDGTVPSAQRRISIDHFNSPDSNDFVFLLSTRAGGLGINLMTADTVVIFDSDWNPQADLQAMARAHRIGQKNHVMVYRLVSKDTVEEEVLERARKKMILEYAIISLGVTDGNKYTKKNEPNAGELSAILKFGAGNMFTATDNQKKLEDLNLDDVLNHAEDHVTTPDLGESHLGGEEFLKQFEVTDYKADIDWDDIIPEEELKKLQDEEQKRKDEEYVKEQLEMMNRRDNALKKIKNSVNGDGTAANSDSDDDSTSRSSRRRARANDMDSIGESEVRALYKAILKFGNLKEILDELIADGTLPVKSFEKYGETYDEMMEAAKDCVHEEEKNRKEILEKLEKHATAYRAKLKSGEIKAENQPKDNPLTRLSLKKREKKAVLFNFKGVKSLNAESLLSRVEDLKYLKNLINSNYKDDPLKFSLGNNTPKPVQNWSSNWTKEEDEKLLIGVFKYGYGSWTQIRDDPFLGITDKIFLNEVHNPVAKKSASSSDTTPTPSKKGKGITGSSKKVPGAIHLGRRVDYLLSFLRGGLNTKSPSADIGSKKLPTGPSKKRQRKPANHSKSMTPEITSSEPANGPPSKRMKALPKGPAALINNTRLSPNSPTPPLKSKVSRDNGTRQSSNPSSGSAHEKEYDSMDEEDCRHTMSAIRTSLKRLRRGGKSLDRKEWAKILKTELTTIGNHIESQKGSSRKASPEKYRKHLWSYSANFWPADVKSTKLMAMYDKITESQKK
The target in assay [9] is AMP-activated protein kinase, AMPK (Homo sapiens) (UniProt P54646+O43741+P54619+Q9UGJ0+Q9Y478+Q13131+Q9UGI9). In words: AMP-dependent Kinase enzyme assay. An in vitro enzyme assay that detects ADP turnover that is directly proportional to AMPK activity. This uses naive AMPK that is activated during the assay with MK-8722. The format is functional. Conditions: 30 µM.

Protein translocase subunit SecA (Escherichia coli (strain K12)), sequence (P10408 whole entry): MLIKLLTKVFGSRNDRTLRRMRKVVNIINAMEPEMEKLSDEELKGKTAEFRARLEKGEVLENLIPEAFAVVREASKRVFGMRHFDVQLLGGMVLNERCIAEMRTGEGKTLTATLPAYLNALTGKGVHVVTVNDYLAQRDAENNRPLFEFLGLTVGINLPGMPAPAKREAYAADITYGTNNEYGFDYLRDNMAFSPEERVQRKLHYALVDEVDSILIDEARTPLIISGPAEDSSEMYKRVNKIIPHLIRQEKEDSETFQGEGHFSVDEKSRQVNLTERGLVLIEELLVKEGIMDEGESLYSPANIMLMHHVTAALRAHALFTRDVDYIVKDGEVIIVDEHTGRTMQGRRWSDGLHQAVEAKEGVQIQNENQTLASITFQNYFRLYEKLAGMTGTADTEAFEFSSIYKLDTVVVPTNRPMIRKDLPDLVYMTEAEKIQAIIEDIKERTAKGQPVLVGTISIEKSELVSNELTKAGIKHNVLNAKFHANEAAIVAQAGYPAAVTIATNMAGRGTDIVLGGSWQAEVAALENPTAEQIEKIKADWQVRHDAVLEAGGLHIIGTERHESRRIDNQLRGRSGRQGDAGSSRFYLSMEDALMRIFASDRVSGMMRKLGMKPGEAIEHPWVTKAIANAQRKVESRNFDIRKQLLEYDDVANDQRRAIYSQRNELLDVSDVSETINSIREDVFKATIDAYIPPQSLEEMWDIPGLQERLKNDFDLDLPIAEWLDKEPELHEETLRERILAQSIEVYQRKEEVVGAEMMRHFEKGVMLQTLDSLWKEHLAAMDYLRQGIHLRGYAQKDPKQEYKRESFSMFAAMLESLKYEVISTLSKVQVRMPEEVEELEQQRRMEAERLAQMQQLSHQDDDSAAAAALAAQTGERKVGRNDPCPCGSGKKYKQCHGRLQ

In the case of `CCC(=O)N1CCCC1c1nccnc1Nc1nc(C)cc(C)n1` (centres undefined), the Percent Effect in [1] was -0.0687%; in assay [2] it was 14.7%; in assay [3], 0.282%; in the assay on Trypanosoma cruzi, 0.789%; in [4], 2.21%; in assay [5], 15.8%. The Percent Effect in the assay filed under Homo sapiens was 6.52%; in [6] it was 2.12%; in assay [7] it was 7.5%; in assay [8] it was -21.6%.
As to `Cc1[nH]nc(CCC(=O)N2CCCC(OCc3cccnc3)C2)c1C` (centres undefined), the Percent Effect in [1] is -5.06%; in assay [2], 10.8%; in assay [3] it was 4.22%; in the assay on Trypanosoma cruzi it was 0.679%; in assay [4], -0.35%; in assay [5], 2.91%. Besides, the Percent Effect is 27.8% in the assay listed under Homo sapiens, 6.92% in [6], 17.1% in [7] and -1.03% in assay [8].
As for `Cc1noc(C2CCN(C(=O)c3ccc(NC4CC4)nc3)CC2)n1`, the Percent Effect in [1] was -3.73%; in assay [2] it was 20.5%; in [3] it was -12.9%; in the assay with Trypanosoma cruzi, 4.6%; in assay [4], 1.64%; in assay [5], 11.3%. Also, the Percent Effect is 11.4% in the assay listed under Homo sapiens, 2.39% in assay [6], 20.5% in assay [7] and -6.59% in assay [8].
Turning to `Fc1cccnc1CN1CCCCC1c1ccn2ccnc2n1` (centres undefined), the Percent Effect in [1] is -5.06%; in [2] it was 22.7%; in [3], -2.65%; in the assay on Trypanosoma cruzi, 1.77%; in [4], -1.33%; in assay [5], 11.8%. Further, the Percent Effect in the assay listed under Homo sapiens is 14%; in assay [6], 8.47%; in assay [7], 22.5%; in assay [8] it was -27.9%.
With `COc1ccc(CCCN(C)C(=O)c2cc(C(C)=O)c[nH]2)cc1OC`, the Percent Effect in [9] was -2.16%.
Same read-out and setting: the result for `Cn1cccc1C(=O)N1CC[C@@]2(O)CCN(S(C)(=O)=O)C[C@H]2C1` reads 4.08%.
For the molecule `Cc1cnn(CC2CCCCN2CCn2cncn2)c1` (centres undefined), the Percent Effect in [1] is -1.55%; in assay [2] it was 16%; in assay [3] it was -7.29%; in the assay with Trypanosoma cruzi, -3.61%; in [4] it was 4.88%; in assay [5] it was 14.2%. Also, the Percent Effect in the assay filed under Homo sapiens is 5.08%; in assay [6], 5.79%; in assay [7], 7.69%; in assay [8], -6.72%.
On to `CNc1ccc(CC2CCCN(C(=O)c3cncnc3C)C2)nn1` (centres undefined), for which the Percent Effect is 3.9% in assay [1]; 12% in assay [2]; -5.1% in [3]; -6.31% in the assay on Trypanosoma cruzi; 8.41% in [4]; 13% in assay [5]. The Percent Effect in the assay filed under Homo sapiens was 4.65%; in assay [6], 1.06%; in assay [7], 10%; in assay [8] it was -22.6%.
Regarding `CS(=O)(=O)N1CC[C@]2(O)CCN(c3ccnc(N)n3)C[C@@H]2C1`, the Percent Effect in [9] was -13.7%.
For `Cc1ccc(C(=O)N2CCC3(CC2)CC(N2CCOCC2)C3)cc1`, the Percent Effect was -2.43% in assay [1]; 9.09% in assay [2]; -5.57% in assay [3]; 1.31% in the assay with Trypanosoma cruzi; 0.457% in assay [4]; -3.18% in assay [5]. For the same molecule, the Percent Effect in the assay filed under Homo sapiens was -1.46%; in assay [6], 3.87%; in assay [7], 2.5%; in assay [8] it was 0.386%.
`Cn1cccc1-c1cc(C(=O)N2CCCC2c2cccnc2)[nH]n1` (centres undefined): the Percent Effect in assay [1] is -6.61%; in assay [2], 18.9%; in [3] it was 15.5%; with Trypanosoma cruzi it was 5.72%; in [4], 5.94%; in assay [5] it was 16.6%. In addition, the Percent Effect was 5.26% in the assay listed under Homo sapiens, 4.79% in assay [6], 17.1% in assay [7] and -2.92% in assay [8].
Regarding `Cc1ccsc1C(CNC(=O)c1cc(=O)c2ccccc2[nH]1)N(C)C` (centres undefined), in [9], the Percent Effect is 13.7%.
Consider `COCCN1CCN(Cc2cccc(OCC(N)=O)c2)CC1C` (centres undefined), for which the Percent Effect in assay [1] was -6.03%; in [2], 0%; in [3], -0.422%; with Trypanosoma cruzi, -3.81%; in assay [4] it was -0.887%; in assay [5], -0.255%. Further, the Percent Effect was 7.49% in the assay filed under Homo sapiens, 2.63% in [6], 0% in assay [7] and -4.22% in [8].
For the molecule `CC1(C)OCC(CNC(=O)c2cnn(-c3cc(Cl)ccc3Cl)c2N)O1` (centres undefined), the Percent Effect in [1] was 3.78%; in assay [2] it was 9.33%; in assay [3], -9.42%; in the assay with Trypanosoma cruzi it was -1.97%; in assay [4], 3.98%; in assay [5] it was 17.1%. Also, the Percent Effect in the assay filed under Homo sapiens is 11.8%; in [6], 0%; in assay [7], 7.5%; in assay [8], -20.1%.
As to `c1ccc(-n2ccc(CN3CCCC3Cn3cccn3)n2)cc1` (centres undefined), the Percent Effect in assay [1] is -2.21%; in assay [2] it was -49.4%; in assay [3] it was 9.5%; with Trypanosoma cruzi it was -5.97%; in assay [4], -7.17%; in assay [5] it was 8.25%. In addition, the Percent Effect is 11.5% in the assay listed under Homo sapiens, 0% in [6], -11.8% in assay [7] and 3.12% in [8].

These data come from ChEMBL document CHEMBL3988442, “University of Dundee, Small-Polar-MMV Screening Library” (2021).
